High-throughput results from PubChem.
IMPase inh: qHTS Assay for Identifying the Cell-Membrane Permeable IMPase Inhibitors; 120,000 tested, under 10 active; Inositol monophosphatase 1 (Rattus norvegicus), P97697; inhibition (IP1 accumulation), % at 46.1 µM; AID 901, 2007; CHO-M1 cells, IP1 accumulation, HTRF TR-FRET ratio; active = well fitted curve in the direction sought with a large enough effect in the signal ratio, not every such curve was filed as active; inconclusive = small, poorly fitted or top-dose-only effect, or a change in a side signal; inactive = no such curve, though single readings can be large or run the other way; the % refers to the signal ratio;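 note: cells stimulated with carbachol in lithium chloride buffer; higher means more IMPase inhibition seen as more IP1 and lower FRET ratio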
Target sequence (P97697 whole entry, looked up): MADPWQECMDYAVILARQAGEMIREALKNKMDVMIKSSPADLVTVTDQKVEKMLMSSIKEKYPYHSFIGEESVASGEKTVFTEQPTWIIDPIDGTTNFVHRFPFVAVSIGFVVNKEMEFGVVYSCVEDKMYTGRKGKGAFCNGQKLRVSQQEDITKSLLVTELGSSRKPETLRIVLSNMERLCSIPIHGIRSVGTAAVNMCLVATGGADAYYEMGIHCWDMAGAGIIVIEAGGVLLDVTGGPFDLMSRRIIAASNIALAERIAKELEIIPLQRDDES
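CHO-M1, 2000 cells/well, cultured 16–30 h; cpd up to 46 uM; carbachol (50 uM solution, stimulation buffer w/ 50 mM LiCl, pH 7.4), 30 min 37C; IP-One TR-FRET, 10 min RT; Ex 320/Em 665, 620; Hill-fit AC50.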
15-hLO-2 inh: qHTS Assay for Inhibitors of 15-hLO-2 (15-human lipoxygenase 2); Polyunsaturated fatty acid lipoxygenase ALOX15B (Homo sapiens), O15296; purified 15hLO-2, xylenol orange hydroperoxide absorbance; Potency, µM (series often up to 57.1 µM), most hits filed as inhibitors; 0.56% of 110,000 active; AID 881, 2007; note: nearly all actives have a fitted effect of over 60% in size
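Enzyme 50 nM, AA 45 uM, 25 mM Hepes pH 7.5 + 0.01% Triton X-100; cpd preinc 15 min RT, rxn 90 min RT; stop/detect with 200 uM XO + 300 uM Fe(II) in 50 mM H2SO4, 30 min; A573/A405.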
IMPase Li inh: qHTS Assay for Identifying the Cell-Membrane Permeable IMPase Inhibitors: Potentiation with Lithium. Potency, µM (doses to about 59.4 µM), most hits filed as inhibitors. AID 1457, 2008. 0.35% of 210,000 active. CHO-M1 cells, IP1 TR-FRET (IP-One), carbachol + lithium;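 note: IP1 builds up when IMPase is blocked and the TR-FRET signal falls; nearly all actives have a fitted effect of over 50% in size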
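Lithium-sensitised IP1 accumulation assay; M1-expressing CHO cells treated 30 min at 37C with compound. Competitive antibody detection by time-resolved FRET followed a 10 min room-temperature lysis step.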
ALOX12 inhib: qHTS Assay for Inhibitors of 12-hLO (12-human lipoxygenase). Polyunsaturated fatty acid lipoxygenase ALOX12 (Homo sapiens), P18054. purified 12-hLO, xylenol orange hydroperoxide absorbance. Potency, µM (series often up to 57.1 µM), actives largely listed as inhibitors. 0.12% of 150,000 active. AID 1452, 2008; note: nearly all actives have a fitted effect of over 55% in size
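Xylenol orange chromogenic assay: hydroperoxide from 12hLO oxidises Fe(II), giving red-shifted Fe(III)-XO absorbance. Conditions: 150 nM enzyme, 40 uM arachidonic acid, 25 mM Hepes pH 7.0, 0.01% Triton X-100, 30 min, room temperature.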
HPGD block: qHTS Assay for Inhibitors of HPGD (15-Hydroxyprostaglandin Dehydrogenase). purified HPGD, NADH fluorescence kinetic, PGE2 substrate. Potency, µM, actives largely listed as inhibitors. 4.3% of 150,000 active; active = well fitted inhibition curve with a large enough effect, not every such curve was filed as active; inconclusive = small, poorly fitted or top-dose-only effect, or another doubt; inactive = no such curve, though single readings can be large or run the other way
Target sequence (P15428 whole entry, looked up): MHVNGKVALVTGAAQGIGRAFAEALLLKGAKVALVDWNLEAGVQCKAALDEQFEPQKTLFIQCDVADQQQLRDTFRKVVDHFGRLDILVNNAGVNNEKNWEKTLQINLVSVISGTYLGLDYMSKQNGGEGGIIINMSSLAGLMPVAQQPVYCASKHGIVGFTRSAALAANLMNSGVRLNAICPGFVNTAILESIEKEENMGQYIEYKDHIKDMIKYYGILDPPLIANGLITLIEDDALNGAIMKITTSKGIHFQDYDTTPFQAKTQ
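20 nM HPGD preincubated 15 min at room temperature with compound in 50 mM Tris-HCl pH 8, 0.01% Tween 20. Started with 1 mM NAD+ and 30 uM prostaglandin E2; NADH fluorescence (360/450 nm) read 5 times over 30-s intervals, last minus first.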
PNC assembly inh: High Content Assay for Compounds that inhibit the Assembly of the Perinucleolar Compartment; PC3M PTB-GFP, PNC prevalence imaging, 16 h; active compounds read low; activity change (PNC), negative = inhibition, % at 10 µM; 3.1% of 140,000 active;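 active = readout at or below -70, meaning at least 70% loss of cells showing the perinucleolar compartment, a nuclear body marking cancer cells; inconclusive = readout between -30 and a set limit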
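Read-out is percentage of cells bearing a perinucleolar compartment, from automated 20x imaging of fixed, Hoechst-stained PC3M PTB-GFP cells. Cells were seeded 4 h, then exposed 16 h to compound (23 nl of library stock) in duplicate plates.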
A number is an active result; . = inactive; ? = inconclusive; / = no result shown; [ ] = another dose, or the depositor's remark. The list is not random: actives were taken first. Their share in the collection is about 5.3%. Unless noted, calls come from the whole dose curve; as a rule, active = well fitted curve in the direction sought with a large enough effect; inconclusive = small, poorly fitted or top-dose-only effect, or another doubt; inactive = no such curve, though single readings can be large; an effect the other way counts as inactive or inconclusive.

SMILES	IMPase inh	15-hLO-2 inh	IMPase Li inh	ALOX12 inhib	HPGD block	PNC assembly inh
Cc1ccc(-c2c3c(=O)n(C)c(=O)n(C)c3c3c(C(F)(F)F)nc4ccccc4n23)cc1	.	/	/	/	/	/
CCCCNC(=O)Cc1ccc(C)cc1	/	/	.	.	?	.
COc1cccc(NC(=O)c2sc3nc(C)c(C(=O)Nc4ccc(C)cc4C)c(-c4ccc(C)o4)c3c2N)c1	.	/	/	/	/	/
CCCOC(=O)c1ccc(NC(=O)c2cnccn2)cc1	?	.	.	.	.	.
Clc1ccc(Cn2ncc3c(NCc4ccco4)ncnc32)c(Cl)c1	.	.	.	.	28µM	.
COc1ccc2c(c1OC)C(=O)N1N=C(c3ccc(-c4ccccc4)cc3)CC21 (configuration not stated)	/	/	.	/	/	/
COc1cccc(C2CC(C(F)(F)F)n3ncc(C(=O)NCc4ccco4)c3N2)c1 (configuration not stated)	.	.	.	.	20µM	.
O=C1CCCC2=C1C1(CCCC1)N=C(Nc1nc3ccccc3s1)N2	.	.	.	.	?	-116.6
CC(C)NC(=O)CSc1nnc(-c2ccncc2)n1-c1ccccc1	.	.	.	.	.	?
C=CCc1cccc(/C=N/NC(=O)CCC(=O)Nc2ccc(C)cc2)c1O	/	/	.	.	.	.
CCOc1cc(C(=O)Nc2ccc3oc(-c4ccc(CC)cc4)nc3c2)cc(OCC)c1OCC	.	/	/	/	/	/
O=C(NCC1CCCO1)c1sc2cc(Cl)ccc2c1Cl (configuration not stated)	.	/	.	.	14.1µM	?
N#Cc1c(Cl)c(Cl)c2nnc(-c3ccc(Br)cc3)n2c1Cl	.	.	.	.	13µM	.
CC1CCN(C(=O)c2ccc(COc3ccccc3Cl)o2)CC1	.	.	.	.	15.8µM	.
O=C(Nc1ccccc1C(=O)NCc1ccco1)c1ccccc1	.	.	.	.	.	?
COCCNC(=O)COc1ccc(Br)cc1Cl	.	.	.	.	?	.
CC(=O)N1CCN(c2ccc(S(=O)(=O)NCCN(C(C)C)C(C)C)cc2[N+](=O)[O-])CC1	/	/	.	.	.	-105
Cc1ccc(-c2nc3ccccn3c2NC(=O)c2ccco2)cc1	.	/	.	.	.	.
Cn1c(=O)cnc2cnc(OCc3ccccc3)nc21	/	.	.	/	/	/
CCOC(=O)CSC1=C(C#N)C(c2ccc(OC)cc2)C2=C(CC(C)(C)CC2=O)N1 (configuration not stated)	?	.	10µM	.	?	.
CCOc1ccc(-c2nc(CSc3nnc(N)s3)cs2)cc1OC	.	.	.	.	.	-101
O=C(Cc1cccs1)NCCCc1ccccc1	/	/	.	/	/	/
COc1ccc(NC(=O)CSc2nc3nc(-c4cccs4)cc(C(F)(F)F)c3c(=O)[nH]2)c(OC)c1	/	/	.	.	.	.
Cc1ccc(CSCCNC(=O)c2ccc(NS(C)(=O)=O)cc2)cc1	/	/	.	/	/	/
Clc1cccc(CN2CCCCCCC2)c1Cl	.	/	.	.	.	?
SMILES	IMPase inh	15-hLO-2 inh	IMPase Li inh	ALOX12 inhib	HPGD block	PNC assembly inh
CCOC(=O)N1CCN(C(=O)c2cccc(NS(=O)(=O)c3ccc(F)c(F)c3)c2)CC1	/	/	.	.	.	-89
CC(C)(C)OC(=O)NCCCCCc1nnc(SCC(=O)Nc2cccc(Cl)c2)o1	.	.	.	.	14µM	.
O=C(CN1CCOCC1)N1N=C(c2cccs2)CC1c1cccs1 (configuration not stated)	/	/	.	/	/	/
O=c1sc(N2CCN(c3ccc(F)cc3)CC2)nc2ccsc12	.	.	22.4µM	.	.	.
CCCc1ccc(OCc2nc(-c3ccc(NC(=O)c4ccco4)cc3)no2)cc1	.	?	.	.	?	.
CC1(C(=O)NCc2ccc(F)cc2)Oc2ccccc2NC1=O (configuration not stated)	/	/	.	/	/	/
